From PubChem BioAssay (NCI)
This is part of a sample that, as a whole, favours compounds with a hit. Of some 83,000 tested, about 20% had one in any assay.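 The test compound was applied at a single concentration to cells in 96-well plates for 48 hours, and percent growth was recorded.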 Calls of active or inactive are those of the source. The calls were made as follows: active = growth percent below 10; inactive = the rest.

Tests used:
Test in all cases: NCI-60 one-dose screen, 48 h (100 = growth as untreated, 0 = no growth, -100 = all killed)
Conditions in all cases: 10 µM unless noted
MOLT-4 leukemia = test system: MOLT-4 leukemia
SR leukemia = test system: SR leukemia
OVCAR-8 ovarian = test system: OVCAR-8 ovarian
OVCAR-5 ovarian = test system: OVCAR-5 ovarian
OVCAR-4 ovarian = test system: OVCAR-4 ovarian
SK-OV-3 ovarian = test system: SK-OV-3 ovarian
IGROV1 ovarian = test system: IGROV1 ovarian
OVCAR-3 ovarian = test system: OVCAR-3 ovarian
NCI/ADR-RES ovarian = test system: NCI/ADR-RES ovarian
T-47D breast = test system: T-47D breast
BT-549 breast = test system: BT-549 breast
MDA-MB-435 melanoma = test system: MDA-MB-435 melanoma
SW-620 colon = test system: SW-620 colon
MCF7 breast = test system: MCF7 breast
HCT-116 colon = test system: HCT-116 colon
HCC-2998 colon = test system: HCC-2998 colon
KM12 colon = test system: KM12 colon
HS 578T breast = test system: HS 578T breast

Measured: growth

O=[N+]([O-])c1ccc(OP(=O)(CCl)N(CCCl)CCCl)cc1 (centres undefined)
inactive: MOLT-4 leukemia 89.7% | SR leukemia 87.9% | OVCAR-8 ovarian 100% | OVCAR-5 ovarian 99.6% | OVCAR-4 ovarian 104% | SK-OV-3 ovarian 106% | IGROV1 ovarian 104% | OVCAR-3 ovarian 118% | NCI/ADR-RES ovarian 101% | T-47D breast 93.8% | BT-549 breast 93.6% | MDA-MB-435 melanoma 104% | SW-620 colon 102% | MCF7 breast 92.5% | HCT-116 colon 97.9% | HCC-2998 colon 105% | KM12 colon 101%

CC(=O)O[C@H]1CC[C@]2(C)[C@H]3CC[C@]4(C)[C@@H](OC(C)=O)CC[C@H]4[C@@H]3[C@@H](C)[C@]2(O)C1
inactive: MOLT-4 leukemia 87.9% | SR leukemia 96.1% | OVCAR-8 ovarian 115% | OVCAR-5 ovarian 108% | OVCAR-4 ovarian 110% | SK-OV-3 ovarian 117% | IGROV1 ovarian 116% | OVCAR-3 ovarian 127% | HS 578T breast 110% | NCI/ADR-RES ovarian 98.9% | T-47D breast 106% | BT-549 breast 113% | SW-620 colon 104% | MCF7 breast 104% | HCT-116 colon 98.1% | HCC-2998 colon 108% | KM12 colon 109%

COC(=O)[C@@]1(C)CC[C@]2(C)CC[C@]3(C)C4=CC(=O)c5c(cc(O)c(O)c5C)[C@]4(C)CC[C@@]3(C)[C@@H]2C1
inactive: MOLT-4 leukemia 18.3% | SR leukemia 51.2% | OVCAR-8 ovarian 60.4% | OVCAR-5 ovarian 119% | OVCAR-4 ovarian 47.4% | SK-OV-3 ovarian 58.3% | IGROV1 ovarian 50.8% | OVCAR-3 ovarian 47.9% | HS 578T breast 79.5% | NCI/ADR-RES ovarian 63.4% | T-47D breast 54.1% | BT-549 breast 82.1% | MDA-MB-435 melanoma 58.5% | SW-620 colon 60.3% | MCF7 breast 41.9% | HCT-116 colon 31.3% | HCC-2998 colon 76.7% | KM12 colon 50.4%

Cc1sc2c(c1C)C(c1ccc(Cl)cc1)=N[C@@H](CC(=O)OC(C)(C)C)c1nnc(C)n1-2
inactive: MOLT-4 leukemia 48.3% | SR leukemia 19.2% | OVCAR-8 ovarian 53% | OVCAR-5 ovarian 45.4% | OVCAR-4 ovarian 42.6% | SK-OV-3 ovarian 39.3% | IGROV1 ovarian 31.4% | OVCAR-3 ovarian 20% | NCI/ADR-RES ovarian 34.2% | T-47D breast 51.9% | BT-549 breast 58.5% | MDA-MB-435 melanoma 30% | SW-620 colon 52.4% | MCF7 breast 19.1% | HCT-116 colon 31% | HCC-2998 colon 19.1% | KM12 colon 40.7%
active: HS 578T breast -4.04%

O=[N+]([O-])CC(O)C(Cl)(Cl)Cl (centres undefined)
inactive: MOLT-4 leukemia 107% | SR leukemia 98.5% | OVCAR-8 ovarian 116% | OVCAR-5 ovarian 93.6% | OVCAR-4 ovarian 94.2% | SK-OV-3 ovarian 100% | IGROV1 ovarian 102% | OVCAR-3 ovarian 116% | NCI/ADR-RES ovarian 104% | T-47D breast 89.6% | BT-549 breast 58% | MDA-MB-435 melanoma 103% | SW-620 colon 95.8% | MCF7 breast 95.5% | HCT-116 colon 102% | HCC-2998 colon 106% | KM12 colon 107%

Nc1nnnc2nc[nH]c12
inactive: OVCAR-8 ovarian 11.5% | OVCAR-4 ovarian 27.4% | OVCAR-3 ovarian 27.6% | BT-549 breast 43.8% | SW-620 colon 11% | MCF7 breast 15.3% | HCC-2998 colon 17.1% | KM12 colon 25.6%
active: MOLT-4 leukemia 8.9% | SR leukemia 5.26% | OVCAR-5 ovarian -3.28% | SK-OV-3 ovarian -1.85% | IGROV1 ovarian 8.3% | HS 578T breast 8.71% | NCI/ADR-RES ovarian 0.552% | T-47D breast -26.6% | MDA-MB-435 melanoma -11.8% | HCT-116 colon -11.8%

Cc1c2cc(Cl)c3ccccc3c2c[n+]2ccccc12
inactive: OVCAR-5 ovarian 77.6% | OVCAR-4 ovarian 30.3% | SK-OV-3 ovarian 66.6% | IGROV1 ovarian 19.9% | NCI/ADR-RES ovarian 87.2% | MDA-MB-435 melanoma 64.9% | SW-620 colon 50.7% | MCF7 breast 26.4% | HCT-116 colon 48.7% | HCC-2998 colon 15.3% | KM12 colon 39.7%
active: MOLT-4 leukemia 1.48% | SR leukemia -11.7% | OVCAR-8 ovarian -1.69% | OVCAR-3 ovarian 4.55% | HS 578T breast -33.2% | T-47D breast -27.4% | BT-549 breast -6.2%

CCCCCCCCOC(=O)CCN1CC1
inactive: MOLT-4 leukemia 103% | SR leukemia 101% | OVCAR-8 ovarian 102% | OVCAR-5 ovarian 104% | OVCAR-4 ovarian 115% | SK-OV-3 ovarian 109% | IGROV1 ovarian 115% | OVCAR-3 ovarian 108% | HS 578T breast 99.6% | T-47D breast 108% | BT-549 breast 107% | MDA-MB-435 melanoma 105% | SW-620 colon 113% | MCF7 breast 102% | HCT-116 colon 112% | HCC-2998 colon 110% | KM12 colon 109%

CCC[CH2][Sn]([CH2]CCC)([CH2]CCC)[O]c1ccc(Cl)cc1Cl
active: MOLT-4 leukemia -6.07% | SR leukemia -30.4% | OVCAR-8 ovarian -48.1% | OVCAR-5 ovarian -66.3% | OVCAR-4 ovarian -100% | SK-OV-3 ovarian -97.5% | IGROV1 ovarian -66.9% | OVCAR-3 ovarian -100% | HS 578T breast -10.3% | NCI/ADR-RES ovarian -84.6% | T-47D breast -84% | BT-549 breast -81.7% | MDA-MB-435 melanoma -60.7% | SW-620 colon -92.9% | MCF7 breast -93% | HCT-116 colon -79.9% | HCC-2998 colon -95.4% | KM12 colon -94.2%

COc1ccc(/C=C\c2cc(OC)c(OC)c(OC)c2)c(NS(=O)(=O)c2ccc(F)cc2)c1O
active: OVCAR-3 ovarian -37.8% | MDA-MB-435 melanoma -34.9% | MCF7 breast 9.22% | HCT-116 colon 7.7% | KM12 colon 1.13%
inactive: MOLT-4 leukemia 19.6% | SR leukemia 19% | OVCAR-8 ovarian 22.5% | OVCAR-5 ovarian 40.4% | OVCAR-4 ovarian 29.3% | SK-OV-3 ovarian 12.4% | IGROV1 ovarian 28.3% | HS 578T breast 25.3% | T-47D breast 103% | BT-549 breast 24% | SW-620 colon 21.1% | HCC-2998 colon 14.9%

NC(=O)C(Br)c1ccccc1 (centres undefined)
inactive: MOLT-4 leukemia 74.2% | SR leukemia 46.1% | OVCAR-8 ovarian 90.8% | OVCAR-5 ovarian 114% | OVCAR-4 ovarian 89.6% | SK-OV-3 ovarian 117% | IGROV1 ovarian 80.3% | OVCAR-3 ovarian 91.9% | HS 578T breast 103% | NCI/ADR-RES ovarian 105% | T-47D breast 95.3% | BT-549 breast 77.6% | MDA-MB-435 melanoma 94.1% | SW-620 colon 117% | HCT-116 colon 82.8% | HCC-2998 colon 96.4% | KM12 colon 96.9%

Cc1ccc(C(=O)NCCCOc2ccc(N3C(N)=NC(N)=NC3(C)C)cc2Cl)cc1S(=O)(=O)F
inactive: MOLT-4 leukemia 119% | SR leukemia 21.4% | OVCAR-8 ovarian 77.2% | OVCAR-5 ovarian 51.6% | OVCAR-4 ovarian 111% | SK-OV-3 ovarian 101% | OVCAR-3 ovarian 121% | HS 578T breast 109% | NCI/ADR-RES ovarian 108% | T-47D breast 104% | BT-549 breast 64.8% | MDA-MB-435 melanoma 73.1% | SW-620 colon 65.1% | MCF7 breast 75.4% | HCT-116 colon 62.2% | HCC-2998 colon 89.8% | KM12 colon 74.4%
active: IGROV1 ovarian -28.2%

COC(=O)[C@@H](C)C[C@H](Cc1ccccc1)NC(=O)c1nc([C@@H](C[C@H](C(C)C)N(C)C(=O)[C@@H](NC(=O)[C@H]2CCCCN2C)C(C)C)OC(C)=O)sc1C(C)C
active: MOLT-4 leukemia 5.59% | SR leukemia 3.18% | OVCAR-8 ovarian 2.95% | OVCAR-3 ovarian -22.9% | HS 578T breast 4.24% | NCI/ADR-RES ovarian 8.7% | BT-549 breast -35.6% | MDA-MB-435 melanoma -46.8% | HCT-116 colon -5.54% | HCC-2998 colon 3.15% | KM12 colon 1.85%
inactive: OVCAR-5 ovarian 27.1% | OVCAR-4 ovarian 41.6% | SK-OV-3 ovarian 26.8% | IGROV1 ovarian 19.8% | T-47D breast 53.1% | SW-620 colon 24.9% | MCF7 breast 18.3%

CC1=C([Te]c2ccc(O)cc2)C(=O)c2ccccc2C1=O
active: MOLT-4 leukemia -17% | SR leukemia -14.8% | OVCAR-4 ovarian -32.9% | SK-OV-3 ovarian -15.5% | IGROV1 ovarian -27% | OVCAR-3 ovarian -63.7% | HS 578T breast 8.43% | NCI/ADR-RES ovarian -2.79% | T-47D breast -67.3% | BT-549 breast -1.32% | MDA-MB-435 melanoma -76.7% | SW-620 colon 3.05% | MCF7 breast -4.83% | HCT-116 colon -63.4% | HCC-2998 colon -1.49% | KM12 colon 6.03%
inactive: OVCAR-8 ovarian 13.6% | OVCAR-5 ovarian 11.8%

CC(C)(C)C(=O)OCOP(=O)(NCc1ccccc1)C1CCCN(O)C1=O (centres undefined)
active: MOLT-4 leukemia 9.06% | SR leukemia 9.38% | OVCAR-3 ovarian -6.7% | HCT-116 colon 7% | KM12 colon -7.5%
inactive: OVCAR-8 ovarian 14.2% | OVCAR-5 ovarian 94.5% | OVCAR-4 ovarian 19.9% | SK-OV-3 ovarian 59.7% | IGROV1 ovarian 19.4% | HS 578T breast 14.7% | NCI/ADR-RES ovarian 13.5% | T-47D breast 23.3% | BT-549 breast 28% | MDA-MB-435 melanoma 39.4% | SW-620 colon 30.1% | MCF7 breast 19.3%

C[C@]12CC[C@@H]3c4ccc(Oc5nc(N6CC6)nc(N6CC6)n5)cc4CC[C@H]3[C@@H]1CCC2=O
inactive: OVCAR-8 ovarian 36.4% | OVCAR-5 ovarian 101% | OVCAR-4 ovarian 31.6% | SK-OV-3 ovarian 36.1% | IGROV1 ovarian 27.8% | OVCAR-3 ovarian 15.6% | HS 578T breast 45.4% | NCI/ADR-RES ovarian 41.2% | T-47D breast 33.7% | BT-549 breast 53.9% | MDA-MB-435 melanoma 48.5% | SW-620 colon 25.1% | MCF7 breast 20.6% | HCT-116 colon 26.7% | HCC-2998 colon 37% | KM12 colon 50%
active: MOLT-4 leukemia -25.2% | SR leukemia -5.09%

Cc1cc(NC(=O)NCc2ccc(N3C(N)=NC(N)=NC3(C)C)cc2)ccc1S(=O)(=O)F
active: SR leukemia 4.98% | OVCAR-8 ovarian -4.46% | IGROV1 ovarian -51.3% | HCC-2998 colon 5.34%
inactive: MOLT-4 leukemia 42% | OVCAR-5 ovarian 10.8% | OVCAR-4 ovarian 39.2% | SK-OV-3 ovarian 64.9% | OVCAR-3 ovarian 67.6% | HS 578T breast 68.6% | NCI/ADR-RES ovarian 112% | T-47D breast 59.7% | BT-549 breast 42% | MDA-MB-435 melanoma 32.7% | SW-620 colon 23.9% | MCF7 breast 23.2% | HCT-116 colon 23.3% | KM12 colon 16.2%
